Experiment [1] has as its system PRMT1 (protein arginine N-methyltransferase 1). In words: small molecules binding arginine methyltransferase PRMT1 – biochemical, small-molecule microarray, 635 nm fluorescence, primary screen (AID 1088).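 Note: binding of Prmt1 protein to compounds spotted on small-molecule microarray slides.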 The following applies: higher = more signal.
The nature of experiment [2]: growth effects on S. cerevisiae YJM789 – YJM789 clinical isolate, OD600, 24 h, basal, primary screen (AID 1089).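 Note: growth of clinical yeast isolate S. cerevisiae YJM 789 seeded 1000 cells per well; test concentration not given here.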 The following applies: higher = more signal, called active from +8 up or from −8 down.
Experiment [3] is described as follows: S. pombe growth modifiers, basal conditions – strain 972, OD600, 24 h, no modulator, primary screen (AID 1090).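 Note: basal condition with compound alone and no growth modifier present; test concentration not given here.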 The following applies: S. pombe 972 growth, higher = more signal, called active from +8 up or from −8 down.
Experiment [4] in a line: budding yeast growth modifiers under rapamycin – strain BY4716, OD600, 96 h, primary screen (AID 1091). Note: test concentration not given here. The settings on record: S. cerevisiae BY4716 + rapamycin, higher = more signal, called active from +8 up or from −8 down.
Experiment [5] addresses Torsin-1A-interacting protein 2 (Homo sapiens) (UniProt Q8NFQ8). In words: small molecules binding lysate-expressed LULL1 – cell lysate, human LULL1 lysate, 635/667 nm fluorescence, primary screen (AID 1092).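 Note: probe is lysate of COS7 cells overexpressing human LULL1; score merges per-feature 667 nm fluorescence with signal-to-noise.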 The following applies: small-molecule microarray, hLULL1 lysate binding, 635 nm fluorescence; higher = more signal.
The nature of experiment [6]: optical density change of DRC41 E. coli – strain DRC41, OD650, 24 h, E. coli filamentation project, primary screen (AID 1093).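 Note: MC1000 strain lacking acrAB efflux and sulA so SOS filamentation is blocked; test concentration not given here.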 The following applies: E. coli DRC41 growth, higher = more signal, called active from +8 up or from −8 down.
Experiment [7] can be described thus: probe aLefty2 binding to arrayed compounds – biochemical, biotinylated probe, 635/667 nm fluorescence, primary screen (AID 1094).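 Note: score merges spot fluorescence near 667 nm with spot signal-to-noise ratio.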 The settings on record: small-molecule microarray, higher = more signal.
Experiment [8] deals with Noggin (protein binding on small-molecule microarray). Description: small molecules binding Noggin protein – biochemical, 635/667 nm fluorescence, primary screen (AID 1095).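 Note: score merges 667 nm feature fluorescence with signal to noise over triplicate slides.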 The following applies: 635 nm fluorescence, higher = more signal.
Experiment [9] addresses Neurogenic locus notch homolog protein 3 (Homo sapiens) (UniProt Q9UM47). Description: small molecules binding NOTCH3 protein – biochemical, 635/667 nm fluorescence, primary screen (AID 1096). The settings on record: small-molecule microarray, 635 nm fluorescence, higher = more signal.
Experiment [10] is described as follows: probe aEGFR binding to arrayed compounds – biochemical, biotinylated probe, 635/667 nm fluorescence, primary screen (AID 1097).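 Note: probe is a biotinylated anti-EGFR antibody binding compounds printed on slides; score combines fluorescence near 667 nm and signal to noise of each spot.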 The settings on record: small-molecule microarray, higher = more signal.

Calls of active or inactive are those of the source.

Chain of Neurogenic locus notch homolog protein 3 (Homo sapiens) (Q9UM47 whole entry, looked up): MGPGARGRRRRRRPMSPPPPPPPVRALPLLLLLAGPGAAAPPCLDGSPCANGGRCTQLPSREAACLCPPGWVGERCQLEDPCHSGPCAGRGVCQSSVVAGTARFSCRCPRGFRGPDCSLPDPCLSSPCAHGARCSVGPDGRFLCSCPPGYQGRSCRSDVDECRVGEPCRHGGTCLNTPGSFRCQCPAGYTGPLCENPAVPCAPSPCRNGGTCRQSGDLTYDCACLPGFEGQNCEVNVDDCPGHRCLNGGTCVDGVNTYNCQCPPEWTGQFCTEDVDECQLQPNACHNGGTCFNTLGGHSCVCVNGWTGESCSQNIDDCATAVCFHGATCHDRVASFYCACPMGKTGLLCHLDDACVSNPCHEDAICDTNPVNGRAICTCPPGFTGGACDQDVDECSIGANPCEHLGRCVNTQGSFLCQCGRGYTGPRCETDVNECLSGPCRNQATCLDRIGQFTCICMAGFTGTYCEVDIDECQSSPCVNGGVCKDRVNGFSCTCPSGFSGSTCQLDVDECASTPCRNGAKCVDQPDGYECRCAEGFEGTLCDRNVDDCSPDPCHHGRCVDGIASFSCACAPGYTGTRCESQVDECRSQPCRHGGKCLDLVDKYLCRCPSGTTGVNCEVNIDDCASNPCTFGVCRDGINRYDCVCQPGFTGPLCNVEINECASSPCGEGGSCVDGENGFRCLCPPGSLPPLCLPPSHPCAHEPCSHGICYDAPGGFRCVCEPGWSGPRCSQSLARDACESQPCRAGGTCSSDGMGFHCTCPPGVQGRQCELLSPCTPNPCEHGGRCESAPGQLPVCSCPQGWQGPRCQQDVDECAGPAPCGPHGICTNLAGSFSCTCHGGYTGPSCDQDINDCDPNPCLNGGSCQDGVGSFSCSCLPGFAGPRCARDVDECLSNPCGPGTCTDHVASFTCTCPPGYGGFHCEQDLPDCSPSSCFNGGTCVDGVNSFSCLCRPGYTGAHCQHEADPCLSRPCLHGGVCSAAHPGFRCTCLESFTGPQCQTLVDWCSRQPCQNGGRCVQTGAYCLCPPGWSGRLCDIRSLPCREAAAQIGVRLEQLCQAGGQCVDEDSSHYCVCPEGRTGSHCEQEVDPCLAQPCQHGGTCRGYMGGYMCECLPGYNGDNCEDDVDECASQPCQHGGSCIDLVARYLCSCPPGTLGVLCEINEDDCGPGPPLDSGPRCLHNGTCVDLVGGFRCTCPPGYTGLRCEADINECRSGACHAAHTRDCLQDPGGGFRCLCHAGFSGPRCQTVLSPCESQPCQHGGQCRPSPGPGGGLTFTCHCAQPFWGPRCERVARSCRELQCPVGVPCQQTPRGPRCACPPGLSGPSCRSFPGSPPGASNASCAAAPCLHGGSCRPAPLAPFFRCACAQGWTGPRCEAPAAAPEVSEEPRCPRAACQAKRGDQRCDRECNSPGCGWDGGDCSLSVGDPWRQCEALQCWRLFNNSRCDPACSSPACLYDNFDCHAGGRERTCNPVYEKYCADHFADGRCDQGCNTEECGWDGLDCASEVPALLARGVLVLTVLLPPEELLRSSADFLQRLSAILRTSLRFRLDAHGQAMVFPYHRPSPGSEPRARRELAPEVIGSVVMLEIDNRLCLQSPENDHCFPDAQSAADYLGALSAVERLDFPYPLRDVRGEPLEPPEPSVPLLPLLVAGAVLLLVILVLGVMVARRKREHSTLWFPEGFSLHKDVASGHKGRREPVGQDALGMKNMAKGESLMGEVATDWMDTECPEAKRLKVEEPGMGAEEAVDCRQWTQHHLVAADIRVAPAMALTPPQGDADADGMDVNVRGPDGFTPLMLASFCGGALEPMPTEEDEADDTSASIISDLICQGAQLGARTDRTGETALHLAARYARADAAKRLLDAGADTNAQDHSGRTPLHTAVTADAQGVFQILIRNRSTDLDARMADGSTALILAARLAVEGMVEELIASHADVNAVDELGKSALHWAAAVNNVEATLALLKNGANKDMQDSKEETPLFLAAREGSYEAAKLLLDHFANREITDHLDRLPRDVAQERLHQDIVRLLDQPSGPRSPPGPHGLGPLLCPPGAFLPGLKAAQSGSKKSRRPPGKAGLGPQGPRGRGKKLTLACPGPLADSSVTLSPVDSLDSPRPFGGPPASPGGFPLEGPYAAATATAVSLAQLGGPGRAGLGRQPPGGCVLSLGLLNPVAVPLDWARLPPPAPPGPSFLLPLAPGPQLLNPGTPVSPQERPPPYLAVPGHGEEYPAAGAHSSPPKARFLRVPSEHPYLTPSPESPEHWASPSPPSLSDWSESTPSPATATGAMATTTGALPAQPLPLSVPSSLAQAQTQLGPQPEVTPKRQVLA
Chain of Torsin-1A-interacting protein 2 (Homo sapiens) (Q8NFQ8 whole entry, looked up): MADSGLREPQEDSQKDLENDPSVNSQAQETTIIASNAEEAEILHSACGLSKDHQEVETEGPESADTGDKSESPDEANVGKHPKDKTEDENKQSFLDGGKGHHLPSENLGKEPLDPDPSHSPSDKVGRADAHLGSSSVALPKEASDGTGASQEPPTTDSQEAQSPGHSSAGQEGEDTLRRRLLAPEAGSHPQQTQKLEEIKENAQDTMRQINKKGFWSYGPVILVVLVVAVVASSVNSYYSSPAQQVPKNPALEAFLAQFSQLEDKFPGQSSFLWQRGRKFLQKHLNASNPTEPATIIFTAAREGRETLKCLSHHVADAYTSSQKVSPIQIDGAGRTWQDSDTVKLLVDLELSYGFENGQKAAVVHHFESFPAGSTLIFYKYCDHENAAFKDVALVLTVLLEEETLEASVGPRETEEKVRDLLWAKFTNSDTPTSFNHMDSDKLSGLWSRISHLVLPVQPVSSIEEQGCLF

For the compound `C#C[C@@H](CC)O[Si](C#Cc1ccc(Oc2ccccc2)cc1)(C(C)C)C(C)C`, the composite z-score in experiment [1] was 1.29; in [5] it was 0.964; in experiment [7], -0.152; in experiment [8] it was 0.269; in [9], 0.916; in [10] it was -0.0028. The z-score in experiment [2] was 0.356 (inactive); in [3] it was -0.951 (inactive); in experiment [4] it was 1 (inactive); in experiment [6] it was -0.44 (inactive).
In the case of `CCOC(=O)NN=C1C[C@@H](O)[C@@H](O)[C@@H]2[C@@H]3C(=O)N(CC)C(=O)[C@@H]3CC[C@@H]12`, the composite z-score in [1] was 0.268; in experiment [5] it was 1.31; in experiment [7], -0.176; in [8], 0.299; in experiment [9] it was 0.905; in experiment [10], 0.0082. The z-score was -0.846 (inactive) in experiment [2], 0.0572 (inactive) in experiment [3], -0.293 (inactive) in experiment [4] and -0.319 (inactive) in experiment [6].
For the compound `CN1C(=O)[C@@]2(CCC(=O)OC(C)(C)C)N=C(c3ccc(OCCCO)cc3)O[C@H]2c2ccccc21`, the composite z-score in experiment [1] is 1.54; in [5], 2.82; in experiment [7] it was 0.0112; in experiment [8], 0.747; in experiment [9], 0.736; in experiment [10], -0.168. Further, the z-score in experiment [2] was -1.08 (inactive); in experiment [3], -2.19 (inactive); in experiment [4], 0.0793 (inactive); in [6], 1.43 (inactive).
For `COc1ccc(O[C@@H]2[C@H](O)CO[C@H]2C=CC#Cc2ccccc2)cc1`, the composite z-score in [1] is 0.101; in experiment [5], 0.0101; in experiment [7] it was -0.197; in [8], 0.347; in experiment [9] it was -0.413; in [10], -0.228. Further, the z-score is 0.937 (inactive) in experiment [2], -0.777 (inactive) in [3], 0.958 (inactive) in experiment [4] and 0.338 (inactive) in [6].
For `O=C(CS)NCCCCCNC(=O)[C@H]1C[C@H]2C(=O)N3CCC[C@H]3C(=O)N2[C@H]1c1cccc(OCCO)c1`, the composite z-score in experiment [1] is 1.53; in experiment [5], 2.7; in experiment [7], 0.0124; in experiment [8] it was 1.76; in [9], 1.1; in experiment [10] it was -0.0025. The z-score in experiment [2] is 0.436 (inactive); in experiment [3] it was -0.723 (inactive); in experiment [4], -0.173 (inactive); in experiment [6] it was 0.146 (inactive).
For the compound `COCCOC(=O)N1C(=O)[C@@]2(c3cc(C#CC4(O)CCCCCC4)ccc31)[C@H](C(=O)N1CCN(c3ncccn3)CC1)[C@H]1C(=O)O[C@H](c3ccccc3)[C@H](c3ccccc3)N1[C@@H]2c1ccc(OCCO)cc1`, the composite z-score in experiment [1] was 1.53; in [5], 2.61; in experiment [7], -0.0075; in [8] it was 1.64; in experiment [9] it was 1.08; in experiment [10], 0.0779. For the same compound, the z-score is 2.12 (inactive) in [2], 1.35 (inactive) in experiment [3], 5.93 (inactive) in experiment [4] and 2.25 (inactive) in experiment [6].
Take `COc1ccc(O[C@H]2C=C[C@@H](c3ccccc3)O[C@@H]2COC(=O)CCC(C)=NO[C@H](C)c2cn([C@@H]3COC[C@H]3O)nn2)cc1`: the composite z-score is 1.53 in [1]; 0.146 in experiment [5]; -0.181 in [7]; 0.525 in [8]; 0.942 in experiment [9]; -0.148 in experiment [10]. Moreover, the z-score is -0.88 (inactive) in [2], -0.757 (inactive) in experiment [3], -0.56 (inactive) in experiment [4] and 0.508 (inactive) in [6].
For the compound `N#Cc1ccc(NN2C(C(O)c3cc(C(F)(F)F)cc(C(F)(F)F)c3)C=CC3C(=O)N(c4ccccc4)C(=O)C32)cc1` (stereo not given), the composite z-score in experiment [1] was 1.34; in experiment [5] it was 3.45; in experiment [7], 0.135; in experiment [8] it was 0.0695; in [9], 1.05; in [10], 0.0731. The z-score in experiment [2] is 0.628 (inactive); in experiment [3] it was 0.817 (inactive); in experiment [4], 4.19 (inactive); in [6] it was -1.55 (inactive).
For `COC(=O)[C@H](C)NC(=O)CCC1CC(OC(=O)NCc2ccc3c(c2)OCO3)CC2(CCCC(COC(=O)NCCOc3ccccc3)O2)O1` (stereo not given in full), the composite z-score in experiment [1] was 1.55; in experiment [5], 1.57; in experiment [7], -0.147; in experiment [8], 0.737; in experiment [9] it was 1.07; in experiment [10], -0.165. Also, the z-score is -1.31 (inactive) in [2], 0.26 (inactive) in experiment [3], 0.303 (inactive) in [4] and -1.16 (inactive) in experiment [6].
As to `CC1CC/C=C\[C@H]2OC34C=CCN(Cn5nnc6ccccc65)C(=O)[C@H]3N(CCO)C(=O)[C@@H]4C2C(=O)O1` (stereo not given in full), the composite z-score in experiment [1] is 0.754; in experiment [5] it was 3.32; in [7], -0.0819; in experiment [8] it was -1.08; in [9] it was -0.695; in [10] it was -0.424. Further, the z-score was -1.71 (inactive) in experiment [2], -1.64 (inactive) in experiment [3], -1.99 (inactive) in experiment [4] and 2.92 (inactive) in [6].
In the case of `CN(C)CCCNC(=O)[C@@H]1c2ccccc2C(=O)N(Cc2ccccc2)[C@H]1c1ccc(CO)cc1`, the composite z-score in experiment [1] was 0.0881; in experiment [5], 0.282; in experiment [7] it was 0.555; in experiment [8], -0.848; in experiment [9], -1.21; in experiment [10], 0.259. Moreover, the z-score in experiment [2] was 0.115 (inactive); in experiment [3], -0.699 (inactive); in experiment [4], -0.848 (inactive); in [6], 0.442 (inactive).
As to `COC(=O)CC=C[C@@H](C)[C@H](OC)c1ccccc1Br`, the composite z-score in [1] is 0.0909; in experiment [5], 0.154; in experiment [7], -0.188; in experiment [8], 0.462; in experiment [9] it was -0.105; in experiment [10], -0.113. The z-score in experiment [2] is 0.703 (inactive); in experiment [3] it was -0.636 (inactive); in experiment [4] it was -0.417 (inactive); in experiment [6], 0.469 (inactive).
Turning to `CCOC(=O)CCN1C(=O)[C@H]2[C@H]3[C@H](O)[C@H](O)CC(=NOC[C@@H](O)COCc4ccco4)[C@@H]3CC[C@H]2C1=O`, the composite z-score in [1] is 0.163; in [5], 0.545; in [7] it was 0.0814; in experiment [8], -0.298; in experiment [9] it was -0.62; in experiment [10] it was -0.0764. In addition, the z-score in experiment [2] was 0.133 (inactive); in experiment [3], -0.226 (inactive); in [4], -0.0839 (inactive); in experiment [6] it was 0.383 (inactive).
For the compound `CC(C)NC(=O)[C@@]1(C)c2ccccc2C(=O)N(Cc2cc(F)cc(C(F)(F)F)c2)[C@H]1c1ccc(CO)cc1`, the composite z-score came to 0.86 in experiment [1]; 1.76 in [5]; 0.119 in experiment [7]; 0.371 in experiment [8]; 0.364 in [9]; 0.034 in experiment [10]. For the same compound, the z-score in experiment [2] was -0.0639 (inactive); in experiment [3], 0.102 (inactive); in [4], -0.623 (inactive); in experiment [6], 0.341 (inactive).
With `COc1ccc(O[C@H]2C=C[C@@H](c3ccccc3)O[C@@H]2COC(=O)CCC(C)=NOC[C@@H](C)[C@H](OCc2ccccc2)C(C)C)cc1`, the composite z-score is -0.548 in [1]; -0.694 in experiment [5]; -0.261 in experiment [7]; -0.37 in experiment [8]; -1.03 in experiment [9]; -0.219 in experiment [10]. The z-score in experiment [2] is 0.122 (inactive); in experiment [3], 0.329 (inactive); in [4] it was -1.18 (inactive); in [6] it was 0.17 (inactive).

The values are drawn from PubChem BioAssay.
